Laboratory results as given in PubChem BioAssay (NCI).
Several values for one entry are separate records, joined by “and”; a condition that tells them apart may be missing. Equal values may be shown once. The panel holds about 83,000 compounds, 20% with a hit somewhere; the sample as a whole holds those more often.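 Assay: single dose, 48 h. Readout: percent growth (0 = no net growth; negative = cell death). Active: <10.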 Activity calls are given as the source filed them.

Legend:
Assay in all cases: NCI-60 one-dose screen, 48 h (100 = growth as untreated, 0 = no growth, -100 = all killed)
Conditions in all cases: 10 µM unless noted
NCI-H23 lung = test system: NCI-H23 lung
NCI-H226 lung = test system: NCI-H226 lung
NCI-H322M lung = test system: NCI-H322M lung
HOP-62 NSCLC = test system: HOP-62 NSCLC
NCI-H460 lung = test system: NCI-H460 lung
HOP-92 NSCLC = test system: HOP-92 NSCLC
NCI-H522 lung = test system: NCI-H522 lung
A549/ATCC NSCLC = test system: A549/ATCC NSCLC
786-0 renal = test system: 786-0 renal
COLO 205 colon = test system: COLO 205 colon
DU-145 prostate = test system: DU-145 prostate
K-562 leukemia = test system: K-562 leukemia
MALME-3M melanoma = test system: MALME-3M melanoma
MDA-MB-231 breast = test system: MDA-MB-231 breast
RXF 393 renal = test system: RXF 393 renal
SF-268 CNS = test system: SF-268 CNS
SF-295 CNS = test system: SF-295 CNS
SF-539 CNS = test system: SF-539 CNS
UACC-257 melanoma = test system: UACC-257 melanoma
M14 melanoma = test system: M14 melanoma

Measured: growth

Cc1nc(Nc2ccc(Cl)cc2)c2cnn(-c3ccccc3)c2n1
inactive: NCI-H23 lung 97.3% | NCI-H226 lung 96.6% | NCI-H322M lung 104% | HOP-62 NSCLC 108% | NCI-H460 lung 103% | HOP-92 NSCLC 95.4% | NCI-H522 lung 105% | A549/ATCC NSCLC 110% | 786-0 renal 103% | COLO 205 colon 102% | DU-145 prostate 107% | K-562 leukemia 113% | MALME-3M melanoma 90.3% | MDA-MB-231 breast 111% | RXF 393 renal 93.6% | SF-268 CNS 99.8% | SF-295 CNS 97.1% | SF-539 CNS 99.9% | UACC-257 melanoma 101% | M14 melanoma 100%

OCCS
inactive: NCI-H23 lung 93.7% | NCI-H226 lung 98.8% | NCI-H322M lung 101% | HOP-62 NSCLC 97.3% | NCI-H460 lung 106% | HOP-92 NSCLC 95.2% | NCI-H522 lung 102% | A549/ATCC NSCLC 95.1% | 786-0 renal 94.2% | COLO 205 colon 107% | DU-145 prostate 104% | K-562 leukemia 91.4% | MALME-3M melanoma 101% | MDA-MB-231 breast 99.3% | RXF 393 renal 110% | SF-268 CNS 99.5% | SF-295 CNS 101% | SF-539 CNS 100% | UACC-257 melanoma 90.9% | M14 melanoma 97.6%

COc1cc(Cl)ccc1C
inactive: NCI-H23 lung 90.3% | NCI-H226 lung 98.3% | NCI-H322M lung 85.6% | HOP-62 NSCLC 99.5% | NCI-H460 lung 34% | HOP-92 NSCLC 99.3% | NCI-H522 lung 57% | A549/ATCC NSCLC 84.5% | 786-0 renal 100% | COLO 205 colon 94.1% | K-562 leukemia 83.3% | MALME-3M melanoma 93.7% | MDA-MB-231 breast 85.9% | RXF 393 renal 91.2% | SF-268 CNS 83.9% | SF-295 CNS 79.2% | SF-539 CNS 104% | UACC-257 melanoma 85% | M14 melanoma 95.8%
active: DU-145 prostate 5.38%

COc1ccc(CCN=Cc2ccc(Cl)cc2)cc1OC
inactive: NCI-H23 lung 100% | NCI-H226 lung 112% | NCI-H322M lung 106% | HOP-62 NSCLC 107% | NCI-H460 lung 113% | HOP-92 NSCLC 89.6% | NCI-H522 lung 94.8% | A549/ATCC NSCLC 108% | 786-0 renal 108% | COLO 205 colon 108% | DU-145 prostate 106% | K-562 leukemia 122% | MALME-3M melanoma 135% | MDA-MB-231 breast 109% | RXF 393 renal 177% | SF-268 CNS 99.5% | SF-295 CNS 121% | SF-539 CNS 111% | UACC-257 melanoma 109% | M14 melanoma 111%

OCc1ccccc1F
inactive: NCI-H23 lung 88% | NCI-H226 lung 103% | NCI-H322M lung 105% | HOP-62 NSCLC 97.3% | NCI-H460 lung 48.1% | HOP-92 NSCLC 106% | NCI-H522 lung 71.1% | A549/ATCC NSCLC 93.4% | 786-0 renal 101% | COLO 205 colon 92.3% | DU-145 prostate 11.4% | K-562 leukemia 106% | MALME-3M melanoma 134% | MDA-MB-231 breast 86.3% | RXF 393 renal 77.5% | SF-268 CNS 95.8% | SF-295 CNS 72% | SF-539 CNS 101% | UACC-257 melanoma 107% | M14 melanoma 90.8%

Cc1onc(-c2c(F)cccc2Cl)c1-c1ncc(-c2ccc(Cl)cc2)o1
29.6% (inactive) and 3.17% (active): NCI-H460 lung
inactive: NCI-H23 lung 67% and 42.5% | NCI-H226 lung 76.9% and 58.4% | NCI-H322M lung 104% and 57% | HOP-62 NSCLC 78% and 53.4% | HOP-92 NSCLC 34.2% and 73% | NCI-H522 lung 35.1% | A549/ATCC NSCLC 53.1% and 41.4% | 786-0 renal 73.9% and 31.6% | COLO 205 colon 53.5% and 43.6% | DU-145 prostate 97.2% and 50.2% | K-562 leukemia 27.9% and 21.5% | MALME-3M melanoma 60.2% and 46.6% | MDA-MB-231 breast 54.1% and 46.3% | RXF 393 renal 89.9% and 52.7% | SF-268 CNS 66.2% and 49.8% | SF-295 CNS 43.8% and 42.2% | SF-539 CNS 68% and 36.5% | UACC-257 melanoma 22.5% | M14 melanoma 54.8% and 46.6%

Cc1ccc(S(=O)(=O)n2ccnc2)cc1
inactive: NCI-H23 lung 102% | NCI-H226 lung 93.5% | NCI-H322M lung 118% | HOP-62 NSCLC 106% | NCI-H460 lung 104% | HOP-92 NSCLC 97% | NCI-H522 lung 95.8% | A549/ATCC NSCLC 89.1% | 786-0 renal 138% | COLO 205 colon 120% | DU-145 prostate 120% | K-562 leukemia 123% | MALME-3M melanoma 107% | MDA-MB-231 breast 98.9% | RXF 393 renal 96.2% | SF-268 CNS 104% | SF-295 CNS 102% | SF-539 CNS 96.7% | UACC-257 melanoma 91.5% | M14 melanoma 104%

COc1ccc2oc3c(ccc[n+]3C)c(=O)c2c1
inactive: NCI-H23 lung 105% | NCI-H226 lung 98.3% | NCI-H322M lung 105% | HOP-62 NSCLC 80.5% | NCI-H460 lung 108% | HOP-92 NSCLC 94.7% | NCI-H522 lung 82.7% | A549/ATCC NSCLC 84% | 786-0 renal 105% | COLO 205 colon 98.6% | DU-145 prostate 113% | K-562 leukemia 99% | MALME-3M melanoma 102% | MDA-MB-231 breast 110% | RXF 393 renal 108% | SF-268 CNS 101% | SF-295 CNS 99.5% | SF-539 CNS 98.2% | UACC-257 melanoma 87.3% | M14 melanoma 102%

CCOC(=O)C(N)Cc1cc(I)c(O)c(I)c1 (stereo not given)
102% (inactive) and -3.49% (active): HOP-92 NSCLC
inactive: NCI-H23 lung 99.5% and 102% | NCI-H226 lung 91.6% and 96.6% | NCI-H322M lung 113% and 106% | HOP-62 NSCLC 106% and 113% | NCI-H460 lung 109% and 115% | NCI-H522 lung 108% and 90.7% | A549/ATCC NSCLC 107% and 101% | 786-0 renal 99.7% and 105% | COLO 205 colon 108% and 110% | DU-145 prostate 109% and 107% | K-562 leukemia 105% | MALME-3M melanoma 115% | MDA-MB-231 breast 104% and 97.5% | RXF 393 renal 105% and 112% | SF-268 CNS 99% and 100% | SF-295 CNS 115% and 124% | SF-539 CNS 115% and 102% | UACC-257 melanoma 108% | M14 melanoma 105% and 104%

CC1CCC(=O)N1c1ccc(N)cc1 (stereo not given)
inactive: NCI-H23 lung 103% | NCI-H226 lung 100% | NCI-H322M lung 96.4% | HOP-62 NSCLC 86.3% | NCI-H460 lung 106% | HOP-92 NSCLC 107% | NCI-H522 lung 85.2% | A549/ATCC NSCLC 89.1% | 786-0 renal 106% | COLO 205 colon 104% | DU-145 prostate 105% | K-562 leukemia 99.9% | MALME-3M melanoma 105% | MDA-MB-231 breast 101% | RXF 393 renal 112% | SF-268 CNS 103% | SF-295 CNS 102% | SF-539 CNS 99.8% | UACC-257 melanoma 88.7% | M14 melanoma 104%

COc1cc2c(cc1O)C(=O)CCCC2
inactive: NCI-H23 lung 91.8% | NCI-H226 lung 102% | NCI-H322M lung 102% | HOP-62 NSCLC 91.5% | NCI-H460 lung 103% | HOP-92 NSCLC 82.9% | NCI-H522 lung 70.6% | A549/ATCC NSCLC 110% | 786-0 renal 94.9% | COLO 205 colon 143% | DU-145 prostate 117% | K-562 leukemia 124% | MALME-3M melanoma 108% | MDA-MB-231 breast 108% | RXF 393 renal 105% | SF-268 CNS 90.3% | SF-295 CNS 83.8% | SF-539 CNS 99.6% | UACC-257 melanoma 121% | M14 melanoma 97.2%

O=c1[nH]nnc2cc(Cl)ccc12
inactive: NCI-H23 lung 94.4% and 92.2% | NCI-H226 lung 104% and 93.2% | NCI-H322M lung 110% and 115% | HOP-62 NSCLC 105% and 89.1% | NCI-H460 lung 114% and 101% | HOP-92 NSCLC 109% | NCI-H522 lung 103% and 106% | A549/ATCC NSCLC 101% | 786-0 renal 117% and 94.5% | COLO 205 colon 112% and 117% | DU-145 prostate 108% and 114% | K-562 leukemia 119% and 98.3% | MALME-3M melanoma 124% and 113% | MDA-MB-231 breast 105% and 97.6% | RXF 393 renal 119% and 111% | SF-268 CNS 101% and 95.4% | SF-295 CNS 103% | SF-539 CNS 104% and 106% | UACC-257 melanoma 98.6% and 105% | M14 melanoma 105%

COc1ccccc1OCC(O)CO (stereo not given)
inactive: NCI-H23 lung 106% and 103% | NCI-H226 lung 102% and 94.6% | NCI-H322M lung 75.7% and 115% | HOP-62 NSCLC 96.8% and 121% | NCI-H460 lung 105% and 113% | HOP-92 NSCLC 90% | NCI-H522 lung 98.6% and 106% | A549/ATCC NSCLC 96.6% | 786-0 renal 97.6% and 102% | COLO 205 colon 116% | DU-145 prostate 115% and 123% | K-562 leukemia 118% and 87.4% | MALME-3M melanoma 110% and 105% | MDA-MB-231 breast 114% and 111% | RXF 393 renal 110% and 111% | SF-268 CNS 100% and 114% | SF-539 CNS 92.3% and 121% | UACC-257 melanoma 102% and 105% | M14 melanoma 104% and 106%
3.64% (active) and 96.5% (inactive): SF-295 CNS
